Screen size: about 310,000 compounds; about 14,000 (4.5%) showed an effect of 50% or more. The effect is printed as a negative number. The sample holds strong results, similar compounds and a random draw of the others, so the mix is not that of the screen.
What follows are molecules tested against human ether-à-go-go-related gene (hERG) potassium channel (human, UniProt Q12809) (assay: primary screen, population patch clamp on CHO cells stably expressing hERG; higher = less effect of the substance).
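Also: peak tail current of the secondary pulse compared with the same well before compound.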

human ether-à-go-go-related gene (hERG) potassium channel, sequence (Q12809 whole entry, looked up): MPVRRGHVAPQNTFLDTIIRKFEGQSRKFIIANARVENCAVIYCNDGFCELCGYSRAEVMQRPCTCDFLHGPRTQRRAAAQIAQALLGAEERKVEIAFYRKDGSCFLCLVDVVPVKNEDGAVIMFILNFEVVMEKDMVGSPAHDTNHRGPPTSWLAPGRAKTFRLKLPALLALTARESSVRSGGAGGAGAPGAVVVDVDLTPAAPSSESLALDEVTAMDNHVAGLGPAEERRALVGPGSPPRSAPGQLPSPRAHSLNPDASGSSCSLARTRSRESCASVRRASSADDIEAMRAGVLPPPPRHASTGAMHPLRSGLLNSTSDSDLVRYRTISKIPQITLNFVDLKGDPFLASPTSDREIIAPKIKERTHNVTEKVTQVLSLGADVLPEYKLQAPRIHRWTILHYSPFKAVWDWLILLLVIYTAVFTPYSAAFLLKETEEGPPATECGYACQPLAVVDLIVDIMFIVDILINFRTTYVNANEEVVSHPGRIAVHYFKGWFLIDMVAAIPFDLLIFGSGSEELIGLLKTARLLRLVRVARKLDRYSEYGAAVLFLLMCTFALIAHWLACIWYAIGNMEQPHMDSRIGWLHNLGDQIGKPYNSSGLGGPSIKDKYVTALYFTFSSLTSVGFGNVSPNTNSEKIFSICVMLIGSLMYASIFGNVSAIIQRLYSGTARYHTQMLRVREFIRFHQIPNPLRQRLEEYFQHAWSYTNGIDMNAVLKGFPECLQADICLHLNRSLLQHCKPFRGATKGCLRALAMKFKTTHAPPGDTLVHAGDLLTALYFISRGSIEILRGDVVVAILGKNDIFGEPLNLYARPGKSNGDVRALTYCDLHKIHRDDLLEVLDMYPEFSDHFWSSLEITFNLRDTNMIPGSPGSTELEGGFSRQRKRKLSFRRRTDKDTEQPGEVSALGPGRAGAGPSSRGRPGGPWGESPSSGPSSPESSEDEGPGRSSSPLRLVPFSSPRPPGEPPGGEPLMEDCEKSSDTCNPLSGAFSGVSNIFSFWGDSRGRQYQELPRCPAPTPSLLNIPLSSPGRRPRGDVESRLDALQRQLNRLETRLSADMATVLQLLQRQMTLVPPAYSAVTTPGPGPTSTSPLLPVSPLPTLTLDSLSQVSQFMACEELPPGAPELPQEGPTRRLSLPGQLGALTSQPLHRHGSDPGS

SMILES | hERG current change (%, negative = inhibition) at 10uM
O=c1cc(CSc2nnc(COc3cccc4ccccc34)o2)c2ccccc2[nH]1 | 22.2%
Cc1ccc(OCC(=O)O/N=C(\N)Cc2ccc([N+](=O)[O-])cc2)cc1C | -32.7%
Cc1ccc(CNC(=O)c2ccc(CS(=O)Cc3cccc(Cl)c3)o2)cc1 (stereo not shown) | -21.5%
Cc1ccc2nc3c(cc(C(=O)NCCN4CCOCC4)c(=N)n3CCCN3CCOCC3)c(=O)n2c1 | -7.16%
CC(C)N1CCN(Cc2cc(F)ccc2-n2cccn2)CC1CCO (stereo not shown) | 11.2%
CCN(CC)c1ccccc1 | 12.7%
Cc1ccc(S(=O)(=O)N2CCOC2CNC(=O)C(=O)NCCc2ccccc2)cc1 (stereo not shown) | -25.6%
CCc1nn(CC(=O)NCCCN(CC)CC)c(=O)c2cc3sc(C)cc3n12 | 7.73%
CCOc1ccc2nc(SCC(=O)Nc3ccc4[nH]c(=O)[nH]c4c3)[nH]c2c1 | 27%
CCN(CC)CCCn1c2c(c(SCC(=O)Nc3cccc(C(C)=O)c3)nc1=O)CCC2 | -59.4%
COc1ccc(NC(=S)N(CCCN2CCC(C)CC2)Cc2cccs2)cc1Cl | -73.1%
CC1(c2nnc(Cc3ccccc3)o2)CC(c2ccc(Cl)cc2)=NO1 (stereo not shown) | -23.3%
COc1ccccc1C(=O)C1CCCN(C(=O)Nc2ccccc2F)C1 (stereo not shown) | 37.3%
O=C(CCN1C(=O)c2ccccc2S1(=O)=O)N1CCN(c2ccccc2F)CC1 | -5.02%
Cc1ccc(O)c(C(=O)c2cnc3onc(-c4ccc(F)cc4)c3c2)c1 | 4.58%
O=C(CCCC(=O)N(CC(=O)NC1CCCCC1)c1cccc(F)c1)Nc1ccccn1 | -55.3%
O=C(NC1CC1)c1ccc(CS(=O)(=O)c2c(Cl)cccc2Cl)o1 | -5.87%
O=C(c1ccc([N+](=O)[O-])s1)N1CCN(c2cccc(Cl)c2)CC1 | -66.1%
COc1ccccc1NC(=O)C(C)OC(=O)c1ccc(-n2cnnn2)cc1 (stereo not shown) | -87.5%
CCOC(=O)Cc1csc(NC(=O)c2ccc3c(c2)OCO3)n1 | -22.8%
COc1ccc(Cl)cc1NS(=O)(=O)c1cn(C)nc1C | 7.1%
Cc1ccc(C2(C)NC(=O)N(CC(=O)Nc3ccccc3C(=O)N3CCCCC3)C2=O)cc1 (stereo not shown) | 6.74%

SMILES | hERG current change (%, negative = inhibition) at 10uM
COc1ccc(CNC(=O)CN(Cc2ccc(F)cc2)C(=O)c2csnn2)cc1 | -70.4%
COC(=O)c1cc(S(=O)(=O)NCC2CCN(Cc3ccc(Cl)cc3)CC2)cn1C | -17%
CCCCN=C1CC(C)(C)CC(=O)/C1=C(/O)CCCN1C(=O)c2ccccc2C1=O | -61.4%
CC(=O)N1c2ccc(S(=O)(=O)N3CCCC3C(=O)NCc3ccccc3Cl)cc2CC1C (stereo not shown) | -40%
Cc1ccccc1NC(=O)CN1CCN(Cc2ccccc2)CC1 | -36.1%
OCC1(Cc2ccccc2)CCN(Cc2ccc(C(F)(F)F)cc2)CC1 | -72.9%
O=C(NNc1cccc([N+](=O)[O-])c1)/C(=C\c1cccnc1)NC(=O)c1ccccc1 | -30.6%
COc1ccc(C(O)P(=O)(OCC(C)C)c2ccc(N(C)C)cc2)c(OC)c1 (stereo not shown) | -3.56%
Cc1cccc(CSC2=NCCN2S(=O)(=O)c2ccc(F)cc2)c1 | -0.802%
CCN(CC)c1ccc(S(=O)(=O)N2CCOCC2)cc1NC(=O)COC(=O)COc1ccccc1C | 12.7%
COC(=O)c1ccc(Cl)c(NS(=O)(=O)c2ccc3c(c2)OCCO3)c1 | -25.4%
CCc1ccc(-c2cn3nc(C)c(C)nc3n2)cc1 | -50.8%
Cn1c(Cn2nnc3ccccc32)nnc1SCC(=O)N1c2ccccc2Sc2ccccc21 | -22.1%
N#Cc1ccsc1NC(=O)COc1ccc(-c2nnco2)cc1 | 1.95%
COc1ccc(C(=O)C2CCCN(Cc3cnc(C)s3)C2)c(OC)c1 (stereo not shown) | -42.3%
c1coc(-c2nc3c4c5c(sc4ncn3n2)CCCC5)c1 | 10.6%
COc1cccc(-c2nc(C(=O)NCCCN3CCOCC3)cc3c2[nH]c2ccccc23)c1 | -65.3%
COc1cccc(N2CCN(C(=O)CC(NC(=O)c3ccccc3)c3ccccc3)CC2)c1 (stereo not shown) | -65%
O=C(c1ccc(Cl)cc1)C1CCCN(C(=O)c2csnn2)C1 (stereo not shown) | 0.734%
O=C(NCCc1ccccc1)c1ccc(CS(=O)Cc2cccc(Cl)c2)o1 (stereo not shown) | -6.23%
CCOC(=O)C1CCCN(C(=O)c2ccc(CNc3c(N4CCC(C)CC4)c(=O)c3=O)cc2)C1 (stereo not shown) | 5.83%
